Assay outcomes deposited in PubChem by several laboratories.
PfHsp90 yeast 2: reduces growth (ATP signal) of yeast expressing P. falciparum Hsp90; S. cerevisiae expressing PfHsp90, BacTiter-Glo ATP, 48 h; yeast lacking PDR1 and PDR3 efflux regulators; inhibition, % at 9.4 µM; 310,000 tested, 0.32% active;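 active = every replicate shows inhibition above about 80%, whatever the replicate mean, limit read from the data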;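 note: 0% = DMSO neutral controls and 100% = 20 µM radicicol positive controls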
tim10-1 inh: inhibits growth of tim10-1 mutant yeast | S. cerevisiae tim10-1 ts strain growth, BacTiter-Glo, 24 h | 330,000 tested, 2.2% active | inhibition, % at 20 µM;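 active = inhibition of at least 40%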;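 note: mutant grown at 25 °C; 0% = DMSO wells with yeast and 100% = wells holding no yeast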
Beta2AR agonist: human beta-2 adrenergic receptor agonism by FAP; P07550; Am2.2-beta2AR cells, FAP receptor internalization, flow cytometry; response, % (test concentration not listed); 340,000 tested, 0.43% active; AID 504454;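 active = response above a set limit, near 3 SD of response in nonfluorescent compounds, cut at about 42% in these data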
Target sequence (P07550 whole entry, looked up): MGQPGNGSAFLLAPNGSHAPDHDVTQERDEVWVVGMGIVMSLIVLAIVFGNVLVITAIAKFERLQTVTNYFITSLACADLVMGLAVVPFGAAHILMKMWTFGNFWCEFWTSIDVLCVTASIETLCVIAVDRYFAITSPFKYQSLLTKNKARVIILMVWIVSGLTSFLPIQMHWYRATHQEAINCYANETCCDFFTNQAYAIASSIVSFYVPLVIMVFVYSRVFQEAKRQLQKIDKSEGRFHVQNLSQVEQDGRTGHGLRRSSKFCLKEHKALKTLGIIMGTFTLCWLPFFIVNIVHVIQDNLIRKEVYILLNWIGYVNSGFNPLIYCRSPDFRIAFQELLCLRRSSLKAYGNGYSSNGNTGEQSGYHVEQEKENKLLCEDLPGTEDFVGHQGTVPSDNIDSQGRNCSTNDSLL
TIM10 inh: TIM10 yeast growth inhibition. S. cerevisiae TIM10 strain growth, BacTiter-Glo luminescence, 24 h. 330,000 tested, 1.4% active. inhibition, % at 10 µM;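 active = inhibition of 40% or more at the single tested concentration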;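 note: wild-type TIM10 isogenic control strain grown at permissive 25 °C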
tim23-1 inh: growth inhibitors of tim23-1 mutant yeast; S. cerevisiae tim23-1 growth, BacTiter-Glo luminescence, 24 h; inhibition, % at 20 µM; 330,000 tested, 1.3% active; AID 463212;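 active = growth inhibition of the mutant yeast at or above 50%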;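 note: temperature-sensitive mutant grown at 25 °C; plate controls were DMSO-treated mutant yeast for no effect and medium wells lacking yeast for full effect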
tim10-1 confirm: confirmation of tim10-1 mutant yeast growth inhibitors; inhibition, % at 20 µM; S. cerevisiae tim10-1 ts strain growth, BacTiter-Glo, 24 h; shares compounds with tim10-1 inh; 7,400 tested, 56% active;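 active = inhibition of yeast growth at or above a set limit in either of two repeat tests at 20 µM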;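 note: tim10-1 mutant grown at permissive 25 °C to find synthetic lethal compounds; 0% = DMSO yeast wells and 100% = medium wells without yeast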
An asterisk follows results filed as active; x = no result shown. Only some compounds are listed: those with a hit (about 3.8% of all), similar ones and a draw of the others.

SMILES	PfHsp90 yeast 2	tim10-1 inh	Beta2AR agonist	TIM10 inh	tim23-1 inh	tim10-1 confirm
COc1ccc(Cl)cc1C(=O)O/N=C(\N)c1ccccn1	17.4	16.0	-0.2	25.8	36.9	x
Cc1c(C(=O)Nc2ccc3c(c2)OCCO3)sc2ncnc(N3CCCCC3C)c12 (stereo not given)	-42.5	46.3*	15.5	5.0	46.3	19.6
COC(=O)CC1(CC(N)=O)SCCS1	1.8	x	-0.3	x	x	x
COc1ccc(/C(N)=N/OC(=O)CC2CCCCC2)cc1OC	-17.7	50.8*	9.0	17.9	19.4	60.8*
CC1=CC(C)(C)Nc2ccc(OC(=O)CN3C(=O)c4ccccc4C3=O)cc21	14.6	46.9*	1.0	16.1	42.0	32.5*
O=C(CN1C(=O)c2ccc([N+](=O)[O-])cc2C1=O)Nc1ccccc1N1CCCC1	9.1	2.2	-5.8	10.1	10.7	x
CCSc1nnc2ccc(-c3cccs3)nn12	14.0	-9.7	5.8	4.0	9.6	x
Cc1cc(N/N=C/c2ccccc2)nc(NCc2ccccc2)n1	7.0	-0.6	8.1	-28.4	0.6	x
COc1ccc(/C(N)=N/OC(=O)c2cccc([N+](=O)[O-])c2)cc1OC	x	42.3*	-3.5	6.4	10.6	15.2
CCOC(=O)c1cc(C(C)(C)C)oc1CNC(=O)c1c(C)oc2c1CCCC2	-5.0	43.6*	-9.6	28.3	25.7	33.1*
Cc1cccc(C2Nc3cccc4cccc(c34)N2)c1	-11.9	40.7*	31.6	35.9	41.0	23.6
O=C1Nc2ccc(Cl)cc2C(C#CC2CC2)(C(F)(F)F)O1 (stereo not given)	5.1	33.7	-0.7	30.3	46.3	x
OC1CCN(c2c3c(nc4cc(-c5ccc(F)cc5)nn24)CCC3)CC1	-2.1	44.6*	-18.4	27.7	24.9	30.6
CCN(CC)CCN(C(=O)c1ccc2c(c1)CCCC2)c1nc2ccc(OC)cc2s1	25.7	51.8*	17.5	21.8	33.7	35.8*
O=C(/C=C/c1ccncc1)c1ccc2c(c1)OCCO2	9.8	45.8*	-1.0	31.9	25.5	38.5*
Cc1ccc(NC(=O)CS(=O)Cc2nc(-c3ccc(C)cc3)oc2C)cc1 (stereo not given)	9.6	40.4*	-0.3	21.8	20.5	13.9
O=C(OCC(=O)N1N=C(c2ccc(Cl)cc2)CC1c1ccco1)c1cccnc1 (stereo not given)	-12.9	23.5	23.1	13.4	34.6	x
CCN1C(=O)[C@H]2[C@H]3CN=C(SCc4ccc(Cl)cc4)N3[C@@](C)(C(=O)OC)[C@H]2C1=O	-15.5	10.3	5.6	-5.8	31.9	x
Cc1ccc(OCCCC(=O)NNC(=O)c2ccccn2)cc1	2.3	9.8	0.7	-3.2	-8.5	x
N#C/C(=C\c1cc(Cl)ccc1O)C(=O)NC1CCCCC1	-8.1	27.0	10.7	22.3	30.6	x
CCCc1nc2ccc(NC(=O)c3cccs3)cc2c(=O)n1Cc1ccc(Cl)cc1	-10.8	-8.3	6.4	21.4	13.4	x
C=CCNC(=S)NNC(=O)c1cccn(Cc2ccc(Cl)cc2Cl)c1=O	x	46.5*	-2.1	-21.9	12.2	29.6
Cc1ccc(OCC(=O)O/N=C(\N)Cc2ccc([N+](=O)[O-])cc2)cc1C	1.8	52.4*	0.2	16.1	29.1	53.3*
COc1ccc(/C=C/C(=O)Nc2ccccc2)cc1OC	17.9	-33.4	1.4	14.7	40.4	x
COC(=O)COc1ccc2c(c1)O/C(=C\c1cccc([N+](=O)[O-])c1)C2=O	7.7	27.0	18.9	27.1	25.7	x
SMILES	PfHsp90 yeast 2	tim10-1 inh	Beta2AR agonist	TIM10 inh	tim23-1 inh	tim10-1 confirm
Cc1ccccc1N1CCN(c2ccccc2NC(=O)/C=C\C(=O)O)CC1	-21.0	x	9.1	x	x	x
COc1ccc(-c2cn3c4c(sc3n2)CCCC4)cc1	15.1	41.4*	2.2	31.8	38.0	11.2
Oc1cccc(Oc2ncc(C(F)(F)F)cc2Cl)c1	-20.8	48.7*	-6.3	23.6	13.5	40.5*
Cc1cc(C)nc(OC(=O)c2c(Cl)cc(Cl)cc2Cl)n1	14.5	44.3*	0.5	22.2	35.8	33.4*
C/C(=N\NC(=O)c1cc(Br)ccc1O)c1ccccn1	7.3	11.7	8.7	11.3	-1.7	x
O=C(Nc1ccc2c(c1)OCCO2)c1cccc(C(=O)Nc2ccc3c(c2)OCCO3)c1	-5.5	-11.3	-9.0	9.3	-4.5	x
N#CC1=C(SCC(N)=O)NC2=C(C(=O)c3ccccc32)C1c1ccc(Cl)cc1 (stereo not given)	-29.3	44.3*	-6.4	28.6	27.3	27.3
CCOC(=O)c1c(C)[nH]c(C)c1C(=O)COC(=O)c1cc2ccccc2cc1O	-7.7	47.3*	-0.3	18.0	20.9	17.8
CCOC(=O)N1CCN(C(=O)Cc2ccccc2OC)CC1	-12.2	-1.6	4.8	-2.4	5.6	x
Cc1cccc(NC(=O)Nc2ccc(Oc3c(F)c(F)c(F)c(F)c3F)cc2)c1	21.9	7.4	0.8	-1.3	-6.1	x
O=C(COC(=O)c1ccccc1Br)NCCC1=CCCCC1	-17.4	14.8	-1.3	17.0	14.2	x
Cc1cc(C)c2sc(N(CCN(C)C)C(=O)CCS(=O)(=O)c3ccccc3)nc2c1	-9.7	28.4	1.2	13.2	13.1	x
CC(C)(C)NC(=O)Nc1ccc(F)c(Cl)c1	-3.7	46.4*	-14.7	29.4	34.9	43.5*
C=CCNc1sc(C(=O)c2ccccc2)c(N)c1-c1nc2ccccc2s1	x	40.0*	11.1	22.0	44.2	17.9
O=C(Nc1nc(-c2cc(Cl)sc2Cl)cs1)c1ccccc1	x	44.1*	3.4	25.5	40.2	28.3
CSc1ccc(S(=O)(=O)NCc2ccccc2Cl)cc1	-46.5	52.4*	0.0	33.2	46.0	48.7*
CN(c1cccc(Cl)c1)S(=O)(=O)c1cccc(C(=O)Nc2nc3ccccc3[nH]2)c1	15.5	38.9	4.1	26.5	48.4	x
c1ccc(-n2nnnc2-c2cccc3ccccc23)cc1	x	x	8.3	x	x	x
COc1ccc(N(C)S(=O)(=O)c2cccc(C(=O)Nc3nc4ccccc4[nH]3)c2)cc1	0.2	40.7*	-3.7	38.2	34.7	26.6
O=S(=O)(NCCSc1ccc(Cl)cc1)c1ccc2c(c1)OCCO2	-11.4	56.0*	1.8	24.3	30.3	49.2*
Cc1ccc2nc(NC(=O)C3CCN(S(=O)(=O)c4cccs4)CC3)sc2c1	0.5	41.9*	1.2	31.1	20.7	19.4
O=C(N[C@H]1/C=C\[C@@H](O)CCCC1)OCc1ccccc1	4.4	3.1	-5.8	-6.5	29.9	x
O=S(=O)(Nc1nc(-c2sccc2Cl)cs1)c1cc(Cl)ccc1Cl	-55.1	43.1*	23.4	33.4	36.8	13.3
Brc1ccc(-c2csc(N/N=C/c3ccco3)n2)cc1	-11.6	12.4	4.5	30.8	30.1	x
